AmpC inh no detg – qHTS Inhibitors of AmpC Beta-Lactamase (assay without detergent) | P00811 | AmpC nitrocefin hydrolysis, absorbance 480 nm, 0.0001% Triton | Potency, µM (top dose mostly 57.1 µM), for the others: at the highest dose activity change, negative = inhibition, most hits filed as inhibitors | 330,000 tested, 0.52% active | AID 485341, 2010;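 further: plate controls were no compound for no effect and no enzyme for full effect; nearly all actives have a fitted effect of over 20% in size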
Target sequence (P00811 whole entry, looked up): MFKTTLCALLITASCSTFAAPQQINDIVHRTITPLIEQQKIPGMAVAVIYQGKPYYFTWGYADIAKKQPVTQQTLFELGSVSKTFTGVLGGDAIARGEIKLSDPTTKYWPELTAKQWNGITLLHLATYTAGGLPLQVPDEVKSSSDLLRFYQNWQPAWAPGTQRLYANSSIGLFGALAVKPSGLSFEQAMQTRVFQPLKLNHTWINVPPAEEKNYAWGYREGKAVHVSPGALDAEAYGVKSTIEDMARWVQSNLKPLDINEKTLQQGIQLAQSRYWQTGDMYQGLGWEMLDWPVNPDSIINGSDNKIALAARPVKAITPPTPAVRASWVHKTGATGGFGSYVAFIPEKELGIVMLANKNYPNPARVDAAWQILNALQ
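20 mM phosphate pH 7.0 + 0.01% (detergent screen) or 0.0001% Triton X-100; 5.3 nM AmpC reagent; cpd preinc 15 min RT; nitrocefin (800 uM stock) to start; A480 q20 s × 4 min; Activity was normalised to no-enzyme and no-compound control wells.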
Giardia FBPA inh-1 – qHTS Assay for Inhibitors of Fructose-1,6-bisphosphate Aldolase from Giardia Lamblia; A8B2U2; purified Giardia FBPA; Potency, µM (series often up to 59.6 µM), inactives show at the highest dose activity, negative = inhibition, actives largely listed as inhibitors; 290,000 tested, 0.71% active; AID 2451, 2010; further: nearly all actives have a fitted effect of over 55% in size
Target sequence (A8B2U2 whole entry, looked up): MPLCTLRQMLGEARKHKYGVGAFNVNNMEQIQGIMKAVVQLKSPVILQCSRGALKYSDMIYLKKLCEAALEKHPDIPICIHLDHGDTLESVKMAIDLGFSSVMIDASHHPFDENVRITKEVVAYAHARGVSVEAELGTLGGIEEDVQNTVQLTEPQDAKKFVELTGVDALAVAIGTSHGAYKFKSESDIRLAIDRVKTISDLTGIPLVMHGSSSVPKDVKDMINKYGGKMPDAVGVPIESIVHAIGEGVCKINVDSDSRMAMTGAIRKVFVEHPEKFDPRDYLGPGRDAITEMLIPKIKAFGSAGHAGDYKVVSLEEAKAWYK
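40 nM FBPA preincubated 10 min at RT with compound (up to 57.5 uM final), then substrate plus GAPDH/TPI/NAD/arsenate coupling and diaphorase/resazurin added. Fluorescence read after 20 min at RT, 525/598 nm.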
AmpC detergent – qHTS Inhibitors of AmpC Beta-Lactamase (assay with detergent) | P00811 | AmpC hydrolysis of nitrocefin, absorbance 480 nm, 0.01% Triton | Potency, µM (titrated, usually from 114 µM), for the others: top-dose activity change, negative = inhibition, hits mostly inhibitors | 370,000 tested, 0.041% active | AID 485294, 2010;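 further: 0% = no-compound wells and -100% = no-enzyme wells; nearly all actives have a fitted effect of over 25% in size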
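20 mM phosphate pH 7.0 + 0.01% (detergent screen) or 0.0001% Triton X-100; 5.3 nM AmpC reagent; cpd preinc 15 min RT; nitrocefin (800 uM stock) to start; A480 q20 s × 4 min; Activity was normalised to no-enzyme and no-compound control wells.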
AMA1 RON2 block – qHTS for Inhibitors of AMA1-RON; Towards Development of Antimalarial Drug Lead: Primary Screen; AlphaScreen AMA1-biotinylated RON2 peptide binding; Potency, µM (highest dose often 58.2 µM), for the others: at the highest dose activity change, negative = inhibition, actives largely listed as inhibitors; 360,000 tested, 0.2% active; AID 720542, 2013;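 further: 0% = vehicle wells and -100% = peptide control; nearly all actives have a fitted effect of over 45% in size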
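AMA1 (3D7) with his tag at 25 nM final met compounds first, then biotinylated RON2 peptide at 25 nM; detection used donor plus acceptor beads, 10 µg/mL apiece, read by AlphaScreen after 30 min at room temperature.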
Giardia growth – qHTS Assay for Inhibitors of Fructose-1,6-bisphosphate Aldolase from Giardia Lamblia: Giardia lamblia growth inhibition | Giardia lamblia trophozoite growth inhibition | 1,500 tested, 5% active | AID 2785, 2010 | Potency, µM (doses to about 57.5 µM), for the others: top-dose activity change, negative = inhibition, hits mostly inhibitors | shares compounds with Giardia FBPA inh-1;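 further: trophozoites exposed to compound for 48 h at 37 °C; nearly all actives have a fitted effect of over 70% in size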
Mammalian tox – qHTS Assay for Inhibitors of Fructose-1,6-bisphosphate Aldolase from Giardia Lamblia: Mammalian cellular toxicity; shares compounds with Giardia FBPA inh-1; mammalian cell viability counter-screen, qHTS; Potency, µM (highest dose often 57.5 µM), for inactives: top-dose viability change, negative = toxicity, actives largely listed as inhibitors; 1,500 tested, 4% active;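 further: Chinese hamster ovary cells used as mammalian cytotoxicity surrogate; viability measured as cellular ATP by luminescence; compound exposure lasted 48 h before reading; nearly all actives have a fitted effect of over 60% in size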
Giardia FBPA inh-2 – qHTS Assay for Inhibitors of Fructose-1,6-bisphosphate Aldolase from Giardia Lamblia: Primary screen confirmation; shares compounds with Giardia FBPA inh-1; purified Giardia aldolase enzyme activity, qHTS; 1,500 tested, 5% active; Potency, µM (doses to about 57.5 µM), for inactives: at the highest dose activity change, negative = inhibition, most hits filed as inhibitors; further: nearly all actives have a fitted effect of over 45% in size
Rabbit aldolase – qHTS Assay for Inhibitors of Fructose-1,6-bisphosphate Aldolase from Giardia Lamblia: Rabbit FBPA Selectivity. Potency, µM (highest dose often 57.5 µM), for the others: at the top dose activity, negative = inhibition, most hits filed as inhibitors. shares compounds with Giardia FBPA inh-1. 1,500 tested, 4% active. AID 2794, 2010. Rabbit muscle FBPA enzyme inhibition, selectivity counter-screen; further: nearly all actives have a fitted effect of over 60% in size
GAPDH coupling – qHTS Assay for Inhibitors of Fructose-1,6-bisphosphate Aldolase from Giardia Lamblia: Coupling assay counterscreen confirmation | AID 2795, 2010 | 1,500 tested, 6% active | GAPDH coupling enzyme counterscreen, biochemical, qHTS | shares compounds with Giardia FBPA inh-1 | Potency, µM (titrated, usually from 57.5 µM), for the others: at the highest dose activity change, negative = inhibition, actives largely listed as inhibitors; further: nearly all actives have a fitted effect of over 55% in size
An asterisk follows results filed as active; ? = inconclusive; . = no result shown; [ ] = remark or other dose. Hits are enriched below; roughly 1.1% of the tested compounds scored in any of these assays. The call rests on the fitted dose curve; in most records, active means well fitted curve in the direction sought with a large enough effect; inconclusive means small, poorly fitted or top-dose-only effect, or another doubt; inactive means no such curve, though single readings can be large; an effect the other way counts as inactive or inconclusive. Unless noted, on the % scale 0 is the no-effect control and ±100 the full control effect; potency means the concentration at half of the fitted maximal effect.

SMILES | AmpC inh no detg | Giardia FBPA inh-1 | AmpC detergent | AMA1 RON2 block | Giardia growth | Mammalian tox | Giardia FBPA inh-2 | Rabbit aldolase | GAPDH coupling
Cc1ccc(N2CCN(C(=O)c3noc4c3COc3ccc(C)cc3-4)CC2)c(C)c1 | . | . | -5% | . | . | . | . | . | .
C[N+](C)=C1SCC(C)(/C=N/O)S1 (centres undefined) | 1% | 14µM* | 2% | 39% | 58% | -10% | 0% | 12% | 1%
CCOC(=O)C1CCCN(C/C=C/c2ccccc2)C1 (centres undefined) | 6% | 16µM* | ? | -13% | 67% | 14% | 11% | 10% | -1%
COC(=O)c1ccccc1NC(=O)Cn1cnc2sc(C)c(S(=O)(=O)N3CCC(C)CC3)c2c1=O | . | . | -3% | . | . | . | . | . | .
CCc1nnc(N/N=C/c2cc(C)c(C)cc2C)n1N | -10% | 13µM* | ? | 33% | 17% | -4% | -24% | -8% | -5%
CCNC(=S)NS(=O)(=O)c1ccc(CC)cc1 | -20% | 6.3µM* | 0% | 2% | 3%[10.4 µM] | 5% | 9% | 4% | 20%
OCC[C@@H]1C[C@H](O)[C@@H](O)[C@]2(OCc3ccc4ccccc4c32)O1 | . | . | . | -3% | . | . | . | . | .
CC(=O)N1CCC(=NNc2nc3ccccc3[nH]2)CC1 | -36% | 18µM* | 2% | -9% | ? | 0% | -10% | -6% | 3%
CNc1ccc(Cl)nn1 | -6% | -2% | 4% | 0% | . | . | . | . | .
COCc1[nH]c(=S)c(C#N)cc1C(=O)OC | -30% | 16µM* | -2% | 36% | 20% | 8% | 4% | 1% | -8%
Cc1ccc(/C=N/n2c(-c3ccccn3)n[nH]c2=S)o1 | -11% | 11µM* | 7% | ? | -6% | 6% | -6% | 1% | 2%
CCCCCC[C@H]1C(=O)O[C@H](C)[C@H](NC(=O)c2cccc(NC=O)c2O)C(=O)O[C@@H](C)[C@H]1OC(=O)CC(C)C | . | 0%[21.7 µM] | . | . | . | . | . | . | .
Nc1nc(=S)c2ncn([C@H]3O[C@@H](CO)[C@@H](O)[C@@H]3O)c2[nH]1 | . | 5.6µM* | . | . | -2%[19.1 µM] | 5µM* | -3%[28.7 µM] | -3%[28.7 µM] | -2%[28.7 µM]
O=C(Nc1ccccc1Cl)c1cnccn1 | -8% | 2% | -7% | 25% | . | . | . | . | .
CCc1nnc(NC(=O)CN2CCN(Cc3cccc(OC)c3)CC2)s1 | 0% | 3.2µM* | -9% | 46% | ? | 7% | 12% | 9% | 20%
CCC1CCCCN1S(=O)(=O)c1ccc(C(=O)Nc2nnc(-c3ccccc3Cl)o2)cc1 (centres undefined) | -28% | ? | -4% | 114% | . | . | . | . | .
CN1CCN(c2nc3c(c(=O)[nH]c(=O)n3C)n2CC(N)=O)CC1 | -1% | -2% | ? | -5% | . | . | . | . | .
O=C(N/N=C/C=C/c1ccco1)c1cnccn1 | -5% | 20µM* | 3% | 21% | 3%[10.4 µM] | 12% | ? | -11% | ?
O=C1/C(=C\c2ccco2)CCC/C1=C\c1ccco1 | -26% | 16µM* | -15% | ? | 14% | ? | -4% | 5% | -3%
CC[C@]1(c2ccccc2)NC(=O)NC1=O | . | -5% | . | . | . | . | . | . | .
CCOC(=O)C1CCN(C/C=C/c2ccccc2)CC1 | -1% | ? | ? | -12% | . | . | . | . | .
CN(C)CCCCOc1ccccc1F | -3%[2.29 µM] | 20µM* | 0% | -15% | ? | 9% | 4% | 11% | -7%
O=C1C(SCCO)=C(SCCO)C(=O)c2ccccc21 | -26% | 0.89µM* | ? | -18% | ? | 11µM* | 6.3µM* | ? | 4µM*
N#CCc1ccc(NC(=O)c2ccc(S(=O)(=O)N3CCOCC3)cc2)cc1 | -14% | . | 2% | 22% | . | . | . | . | .
COc1cc(/C=N/n2cc(-c3ccccc3)[nH]c2=S)cc(OC)c1O | -32% | -8% | -8% | 67% | . | . | . | . | .
Cc1ccc(S(=O)(=O)c2nnn3c2nc(Nc2ccc(C(C)C)cc2)c2sccc23)cc1C | . | . | -6% | . | . | . | . | . | .
NN1C(=O)/C(=C2/Sc3ccccc3N2CCCS(=O)(=O)O)SC1=S | -30% | 18µM* | -13% | -1% | 14%[10.4 µM] | 15% | 11% | 8% | -9%
O=C(NC(=S)Nc1ccccc1Cl)c1cncc(Br)c1 | -26% | 6.3µM* | -8% | 28% | ? | 27% | 3% | 0% | -11%
CC(=O)N1CCN(C(=O)CSc2nc3c(cnn3-c3ccccc3)c(=O)[nH]2)CC1 | 2% | 40µM* | 1% | 0% | ? | -6% | 1% | 9% | 6%
